Screening results deposited in PubChem by National Center for Advancing Translational Sciences (NCATS).
D2 ag-1: agonists of human D2 dopamine receptor | HEK293 T-REx D2 cells, calcium flux agonist mode | activation, % at 2 µM | 340,000 compounds, 0.53% hits;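 active means activation over 3 SD above normal in the single-dose calcium agonist read, cut at about 30% in these data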
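HEK293 Trex D2 cells, tetracycline-induced, o/n 30 C 5% CO2; no-wash Ca dye, RT 30–90 min; 10-cycle baseline, 23 nl cpd added, kinetic Ca read 180 s; agonist hits = positive Ca response.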
D2 antag: antagonists of human D2 dopamine receptor. HEK293 TREx D2 cells, calcium flux, dopamine EC80. 340,000 compounds, 2% hits. inhibition, % at 10 µM. P14416; in the data active means inhibition above about 30%; inactive means below that, where a call was filed
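Compounds are added to dye-loaded, induced HEK293 T-REx cells coupled to calcium release via D2; after a 3 min kinetic read an EC80 dopamine stimulus is given and fluorescence is recorded for 3 more min.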
D2 ag-2: human D2 receptor agonism in beta-arrestin assay; DiscoveRx PathHunter D2 beta-arrestin, luminescence, 90 min; 100% = 57 uM dopamine signal; activation, % (no concentration beside the values); 360,000 compounds, 0.084% hits; AID 624465; in the data active means activation above about 40%; inconclusive means between about 15% and that limit
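DiscoveRx PathHunter D2 beta-arrestin cells (2,100/well) attached overnight, then compound-stimulated 90 min at 37 C in HBSS/10 mM HEPES/0.1% Tween-20 buffer; beta-galactosidase complementation read by luminescence after 1 h at ambient temperature. Dopamine 57 uM final (EC100) as control.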
D2 PAM-1: positive allosteric modulators of human D2 dopamine receptor | HEK293 T-REx D2, calcium flux, EC20 dopamine potentiation | potentiation, % at 10 µM | 340,000 compounds, 0.34% hits | AID 485347;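 active means potentiation over 3 SD above the plate norm, cut at about 30% in these data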
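Cells plated with tetracycline inducer and held overnight at 30 C; calcium dye loaded 30–90 min at room temperature; baseline taken, compound added and read 180 s; EC20 dopamine then added and read 180 s.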
D2 PAM-2: positive allosteric modulators of human D2 dopamine receptor; 360,000 compounds, 0.23% hits; potentiation, % (no concentration beside the values); DiscoveRx D2 beta-arrestin cells, luminescence, 90 min; 100% = 57 uM dopamine signal; in the data active means potentiation above about 50%; inconclusive means mostly about 30% to 49%
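D2 cells co-treated with compound plus 50 nM dopamine (EC20) for 90 min at 37 deg C to detect potentiation. Beta-arrestin recruitment was read as enzyme-fragment luminescence after 1 h at ambient temperature. Full response was set by 57 uM dopamine.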
D3 ag: confirmation of human D3 dopamine receptor agonists, beta-arrestin. shares compounds with D2 ag-1. DiscoveRx D3 beta-arrestin cells, luminescence, 90 min. Potency, µM (series often up to 76.9 µM), most hits filed as activators. 2,300 compounds, 4% hits; further: nearly all actives have a fitted effect of over 70% in size
Target sequence (P35462 whole entry, looked up): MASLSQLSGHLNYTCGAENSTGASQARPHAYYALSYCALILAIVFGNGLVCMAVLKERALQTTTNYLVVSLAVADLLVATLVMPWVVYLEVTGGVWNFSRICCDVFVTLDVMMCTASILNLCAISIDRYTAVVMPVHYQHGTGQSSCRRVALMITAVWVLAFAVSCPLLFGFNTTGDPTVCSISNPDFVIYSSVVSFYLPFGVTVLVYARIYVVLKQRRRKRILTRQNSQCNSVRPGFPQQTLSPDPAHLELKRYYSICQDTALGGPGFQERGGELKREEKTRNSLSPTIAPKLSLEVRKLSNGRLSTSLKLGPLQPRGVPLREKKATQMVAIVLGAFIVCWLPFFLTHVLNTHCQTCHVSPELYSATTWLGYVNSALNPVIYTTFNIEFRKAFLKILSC
D2 ag-3: counter-screen for D3 agonists: human D2 dopamine receptor agonism; DiscoveRx PathHunter D2 beta-arrestin, luminescence, 90 min; response scale: percent relative to full dopamine signal; Potency, µM (top dose mostly 76.9 µM), hits mostly activators; AID 720507; shares compounds with D2 ag-1; 2,300 compounds, 5.9% hits; further: nearly all actives have a fitted effect of over 70% in size
A number is an active result; n = inactive; u = inconclusive; x = no result shown; ! = not active in a repeat. Sampled rows, rich in hits. Any-hit rate of the full collection: about 2.4%. Unless noted, the call rests on the fitted dose curve; in most records, active means well fitted activation curve with a large enough effect; inconclusive means small, poorly fitted or top-dose-only effect; inactive means flat fitted curve, though single readings scatter.

SMILES	D2 ag-1	D2 antag	D2 ag-2	D2 PAM-1	D2 PAM-2	D3 ag	D2 ag-3
COc1ccc(C(O)c2nc(-c3cccc4cccnc34)cs2)cc1 (configuration not stated)	x	x	n	x	n	x	x
CC(=O)c1ccc(NS(=O)(=O)c2cnc(N)nc2)cc1	n	x	x	n	x	x	x
COc1cccc2c1cc1c(=O)n(CC(=O)N3CCCCCC3)nc(C)n12	43	n	n	n	n	u	u
Cc1ccc(NC(=O)CN2CCc3ccccc3C2)cc1S(=O)(=O)N(C)C	47.5	n	n	n	n	n	n
COc1ccc(CCNC(=O)c2ccc3c(c2)ncn3-c2ccc(C(C)C)cc2)cc1OC	n	x	x	n	x	x	x
C=Cc1ccc(Cn2c(C(=O)O)c(CNCc3cc(OC)ccc3OC)c3ccc(C)cc32)cc1	n	x	x	n	x	x	x
COc1ccc(-c2sc3ccc(OC)cc3c2-c2ccc(OC)c(F)c2)cc1	n	n	n	n	n	x	x
COc1ccc(OCC(=O)N2CCN(C(=O)c3cccc(F)c3)CC2)cc1	n	n	n	n	n	x	x
Cc1cccc(OCC(=O)Nc2ccc3c(c2)C(=O)NC3=O)c1	n	n	n	n	n	x	x
Cc1cccc(N2CCN(C(=O)CCNS(=O)(=O)c3ccc4c(c3)oc(=O)n4C)CC2)c1C	44.5	n	n	n	n	n	n
CN(C)CCOC(c1ccccc1)c1ccccc1 (tested in a mixture with another compound)	n	n	n	n	n	x	x
O=C(CSCc1c[nH]c(=O)[nH]c1=O)OCC(=O)c1ccc(Br)cc1	x	x	n	x	n	n	n
Nc1c(C(=O)CSc2n[nH]c(-c3ccccc3Br)n2)c(=O)[nH]c(=O)n1C1CC1	n	n	n	n	n	x	x
Cc1ccc(C(C)C)c(OCCCn2c(=O)oc3ccccc32)c1	n	x	x	n	x	x	x
Cc1cc(=O)oc(C)c1C(=O)N1CCN(Cc2ccc3c(c2)OCO3)CC1	n	n	n	n	n	n	n
COc1ccc(C2Nc3ccccc3NC3=C2C(=O)CC(C)(C)C3)cc1OC (configuration not stated)	n	37.9	n	n	n	n	n
COc1cc([C@H]2[C@@H]3CCCC[C@]3(O)CCN2CC(=O)Nc2ccc(C)cc2C)ccc1O	n	n	n	n	n	n	n
CC(=O)Nc1ccc(N/C(N)=N/c2nc(C)cc(C)n2)cc1	n	n	n	n	n	x	x
CC(=O)N1CCC2(CC1)OC(=O)C(C)=C2C(=O)Nc1ccccc1C(F)(F)F	x	x	x	n	x	x	x
CCOC(=O)C1CCN(CC(O)COc2ccc(C(C)(C)CC)cc2)CC1 (configuration not stated)	66	80	n	n	n	n	u
COc1ccccc1N1CCN(C2CCN(C(=O)c3ccc(F)cc3)CC2)CC1	n	n	n	n	n	n	n
Cc1ccc(C(=O)NCC(c2ccc3c(c2)OCO3)N2CCOCC2)cc1 (configuration not stated)	n	x	x	n	x	x	x
O=C(CCN1CCN(c2ccccc2)CC1)NNC(=O)Cc1ccc(Br)cc1	77	70	n	n	n	n	n
CC(C(=O)Nc1ccccc1C(F)(F)F)n1nc(-c2ccccc2)c2c(c1=O)CCCC2 (configuration not stated)	x	x	x	n	x	x	x
COC(=O)CCC(C)N1CCC(Oc2ccc(C(=O)N3CCCC3)cc2)CC1 (configuration not stated)	52	n	n	n	n	n	n
SMILES	D2 ag-1	D2 antag	D2 ag-2	D2 PAM-1	D2 PAM-2	D3 ag	D2 ag-3
CC(C)c1cccc(C(C)C)c1OC(=O)[C@H]1OC(C(C)(C)C)=C[C@@H]1c1ccccc1	n	n	n	n	n	x	x
O=C1CSc2ccc(S(=O)(=O)NCc3ccc(F)cc3)cc2N1	n	n	n	n	n	x	x
COCCn1c(=S)[nH]c2cc(C(=O)N3CCN(c4cccc(Cl)c4)CC3)ccc2c1=O	x	x	n	x	n	x	x
O=c1c2cc([N+](=O)[O-])ccc2nc(CN2CCN(c3ccccn3)CC2)n1-c1ccccc1F	n	n	n	n	n	n	n
O=C(O)c1nc(-c2ccccc2)n(-c2ccccc2)n1	n	n	n	n	n	x	x
CCCS(=O)(=O)N1CCCC(C(=O)NCCCN2CCN(c3cccc(Cl)c3)CC2)C1 (configuration not stated)	47.6	51.2	n	n	n	u	n
COc1cc2c(=O)c(S(=O)(=O)c3ccccc3)cn(CC(=O)Nc3ccccc3C)c2cc1OC	n	x	x	n	x	x	x
COC(=O)c1ccc(N/C=C/C(=O)c2ccccc2)cc1	n	n	n	n	n	n	n
O=C(Nc1ccon1)c1nc[nH]c1C(=O)N1CCc2ccccc2C1	n	n	n	n	n	n	n
COCCN=c1scc(-c2ccco2)n1/N=C/c1ccc(O)c(O)c1O	68	77	70	n	88	35µM	35µM
Cc1c(C)n(C)c2ccc(C(=O)N3CCN(c4ccccc4)CC3)cc12	n	x	n	n	n	x	x
CCN1C(=O)[C@H]2[C@@H](c3ccc(C)cc3)N3C(=O)N(c4ccc(C)cc4)C(=O)[C@@]3(Cc3ccc(Cl)cc3)[C@H]2C1=O	45	n	n	n	n	n	n
Nc1nc(CN2CCN(c3ccccc3)CC2)nc(N2CCCc3ccccc32)n1	x	x	u	x	54.2	35.5µM	u
CCCCc1ccc(N/C(N)=N/c2nc(C)cc(C)n2)cc1	56	43	u	n	n	u	u
COCCCn1c(SCC(=O)c2c(N)n(C3CC3)c(=O)[nH]c2=O)nnc1-c1ccccc1Cl	x	x	n	x	n	x	x
CN(C)c1nc(SCC(=O)Nc2ccc(Cl)c(Cl)c2)nc(N2CCOCC2)n1	n	n	n	x	n	x	x
Cc1ccc(S(=O)(=O)N(C)CC(=O)N(C)Cc2cccs2)cc1	x	x	n	x	n	x	x
C[C@@H]1CN([C@H](C)CO)C(=O)CCCn2nncc2CO[C@H]1CN(C)S(C)(=O)=O	x	x	n	x	n	x	x
COc1ccc(C2C=C(c3ccccc3)Nc3nnnn32)cc1 (configuration not stated)	x	x	n	n	n	n	n
CN1CCN(C(=O)/C(=C/c2cn(S(=O)(=O)N(C)C)c3ccccc23)NC(=O)c2ccccc2F)CC1	n	n	n	n	n	x	x
Cc1cc(CN2CCN(c3cccc(C)c3C)CC2)cs1	n	x	x	n	x	x	x
O=C(c1cc2ccccc2o1)N1CC=C(c2ccccc2)CC1	58.5	46.1	n	n	n	n	n
COc1cccc(CNC(=O)CCc2c(C)nn(-c3ccc(N4CCOCC4)nn3)c2C)c1	n	x	x	n	x	x	x
NCC(O)(c1ccc(Cl)cc1)c1ccc(Cl)cc1	n	n	n	n	n	n	n
Cc1ccc(NC(=O)CC(NC(=O)c2ccccc2Cl)c2ccccc2)nc1 (configuration not stated)	n	n	n	n	n	n	n
COc1ccc(C(CNC(=O)Nc2cccc(C)c2)N2CCN(C)CC2)cc1 (configuration not stated)	n	n	n	n	n	x	x
